Measured values reported in ChEMBL document CHEMBL3988442, “University of Dundee, Small-Polar-MMV Screening Library” (2021).
About 13,000 (27%) of roughly 48,000 compounds showed an effect of 50% or more. This is one part of the list.

What follows are compounds tested on Wolbachia pipientis (assay: Anti-Wolbachia Cell-Based Screen). Conditions: 5 µM.
Type: functional
Parameters: scale not given: in the data most compounds retested in dose-response had high values

SMILES | Percent Effect [%]
COc1ccc(CNC(=O)c2nn(C)c3c2CS(=O)(=O)CC3)cc1OC | -2.523
Cc1occc1C(=O)N1CCC2(CCCN(CC3CCC3)C2=O)C1 (configuration not stated) | -0.1295
CCCS(=O)(=O)N1CCC(Nc2c(F)cc(C#N)cc2F)CC1 | 13.62
CN(C)CCN(C)C(=O)NC1CCC(Oc2ccccc2C#N)CC1 (configuration not stated) | -10.57
CCS(=O)(=O)N1CCOC2(CCCN(c3ccc(C)nn3)C2)C1.O=C(O)C(F)(F)F (configuration not stated) | 0.7716
COc1ccc(Cl)cc1NCC(=O)NCc1cccnc1OC | 108
COc1ccc(Br)c(C(=O)N2CCCC(c3nc(C)no3)C2)c1 (configuration not stated) | -8.45
O=C1CCCCN1CCCNCc1cnc(C2CCC2)s1 | -10.31
CCc1nnc2n1CCN(C(=O)c1cc3cc(F)ccc3[nH]1)C2 | 1.688
Cc1cccc(C(=O)N2CCCC2c2c(C)n[nH]c2C)c1 (configuration not stated) | 0.2093
COc1cccc(CN2CCC3(CC2)CCN(c2ncc(C)cn2)C3)c1.O=C(O)C(F)(F)F | -9.924
COc1ccc(CN2C[C@@H]3COC[C@]3(CN(C)C)C2)cc1.O=C(O)C(F)(F)F.O=C(O)C(F)(F)F | 3.897
CC(C)N(CC(=O)Nc1cccc(C#N)c1)C1CC1 | -12.82
Cc1cc(C)n(CC2CN(CC3CCCC3)CCO2)n1 (configuration not stated) | 115
Fc1ccccc1C(CNc1ccncn1)N1CCCC1 (configuration not stated) | 123.2
Cc1cc(N2CCCN(C(=O)Cc3ccc(O)c(Cl)c3)CC2)ccn1 | 6.362
CN(Cc1nc(C2CC2)no1)C1CCS(=O)(=O)C1 (configuration not stated) | -44.33
O=C(Cc1cc2c(cc1Br)OCCO2)NC1CCS(=O)(=O)C1 (configuration not stated) | -27.59
Cc1cnn(CCNCC(=O)NC(C)c2ccc3c(c2)OCCO3)c1 (configuration not stated) | 97.89
N#Cc1ccc(N2CCCN(CC(=O)N3CCOCC3)CC2)cc1 | -7.861
Cc1ccc(C(=O)N(C)C)cc1NC(=O)COCC1CC1 | -15.5
COc1ccc(C(=O)NS(=O)(=O)c2ccc(CNC(C)=O)s2)cc1 | -0.9731

SMILES | Percent Effect [%]
COc1ccc(CNc2nc(C3CC3)no2)cc1OC | -4.91
CCc1ccc(CN(CC)Cc2ccc(S(=O)(=O)NC)cc2)cc1 | -10.93
CN1CCOC(CN(C(=O)COc2ccccc2)c2nccs2)C1 (configuration not stated) | 132.7
COCCC(=O)N1CCC2(CCN(Cc3ccc(C)cc3)CC2)C1.O=C(O)C(F)(F)F | -24.32
Cn1ncc2c(N3CCN(CCC(N)=O)CC3)nc(C3CCCC3)nc21 | 3.18
Cn1ncc(C(=O)OCC2CCN(c3ccccc3)C2)c1C(F)F (configuration not stated) | 4.797
O=C(COCc1ccccc1Cl)N1CCCC(n2ccnc2)C1 (configuration not stated) | 103.7
Cc1nc(C(C)NC(=O)COc2ccc(F)cc2)n[nH]1 (configuration not stated) | -12.19
CCCn1ccc2cc(NC(=O)CC3CCCO3)ccc21 (configuration not stated) | 3.072
CCOc1cc(CNCc2cnc(C)cn2)c(Cl)cc1OC(C)C | -9.744
CCOc1cc(C(=O)N(C)C)ccc1NC(=O)C(C)c1ccsc1 (configuration not stated) | -4.912
CN(Cc1cccnc1)[C@@H]1CN(c2ccccn2)[C@@H]2CCCO[C@H]12 | 82.23
CC(C)OCCOCc1cccc(NC(=O)NCc2cnn(C)c2)c1 | 2.629
Cn1ccc(C(=O)NC2CCC23CCN(C(=O)c2ccccn2)CC3)c1 (configuration not stated) | -6.667
CCC(CC)c1cc(CNC(=O)N2CCC(n3cncn3)CC2)on1 | -7.222
CCNC(=O)N1CC[C@@H](CC(=O)O)[C@@H](CC2=NCCc3ccccc32)C1 | 7.982
O=C(O)C(F)(F)F.O=C(c1cccs1)N1CC[C@@H]2CN(C3CCOCC3)CCO[C@@H]2C1 | 103
CSc1ncccc1C(=O)NCCC(O)c1cc(C)oc1C (configuration not stated) | -1.719
CC(C)c1cccc(-n2cc(O)c(C(=O)NCCC(=O)N(C)C)n2)c1 | -3.512
Cn1nc(CC(C)(C)C)cc1NC(=O)c1ccc(CNC(N)=O)cc1 | -16.73
O=C1CC(NS(=O)(=O)c2ccc(Cl)cc2)CN1 (configuration not stated) | 124.5
Cc1cccc(C(C)CNC(=O)N2CCOCC3(CCOCC3)C2)c1 (configuration not stated) | -15.26

SMILES | Percent Effect [%]
CCCS(=O)(=O)NCC1CCOc2ccccc2C1 (configuration not stated) | -3.198
CCN1CCN(C(=O)CCC2CCN(C(=O)CCSC)CC2)CC1 | 1.019
Cc1cc(N2CCC(O)CC2)nc(C2CCCN2C)n1 (configuration not stated) | 110.3
O=C(Cc1ccncc1)N1C[C@@H]2CC[C@H](C1)N(Cc1ccccc1)C2=O | 6.116
Cc1nc(C(C)C)sc1C(=O)N(C)Cc1cnn(C)c1 | -3.073
Cc1cc(C)nc(N2Cc3cnn(Cc4ccc(F)cc4)c3C2)n1 | 10.67
CC(=O)N1CCC(N[C@@H]2CO[C@H](CNC(=O)C3CCCC3)[C@H]2O)CC1 | -17.04
CCN1CCN(C(=O)c2scnc2C)CC1 | 114.5
CS(=O)(=O)N1Cc2nccn2CC(Cn2ncccc2=O)C1 (configuration not stated) | 1.411
CC(=O)N[C@@H](C)C(=O)NCc1cccnc1Oc1ccccc1F | -9.866
CS(=O)(=O)N1CCn2c(C(=O)N3CCOCC3)cnc2C1 | -13.12
Cc1ccc(-c2nnc(C3CCCN3S(=O)(=O)c3cnn(C)c3C)o2)s1 (configuration not stated) | 112
Cn1ccnc1C1CCN(CCN2CCOCC2)CC1 | -3.118
Cc1cnn(C(C)C2CC2)c1NC(=O)c1ccncc1 (configuration not stated) | -0.2997
CNC(=O)[C@H]1CCS(=O)(=O)[C@@H]2CN(Cc3ccc(OC)cc3)C[C@H]12 | 0.06663
Br.Cc1ccccc1OC1CCN(CC(=O)Nc2cnn(C)c2C)CC1 | 127.8
NC(=O)C1(CCCc2ccccn2)CCCN(Cc2ccncc2)C1 (configuration not stated) | 119.7
Cc1nc(-c2ccccc2)nc2c1CCN(Cc1nccn1C)CC2 | 118.4
COc1ccc(NC(=O)N2CCC(c3nnc[nH]3)CC2)cc1C | -18.03
Cn1cc(C(=O)N2CC[C@@H]3[C@@H]2CCN3Cc2ccccc2)cn1.O=C(O)C(F)(F)F | -15.71
CCc1nnc2n1CCN(Cc1csc(Cc3ccccc3)n1)C2 | 110.3
CCn1c(C)nnc1CN(C)C1CCN(CC2CCC2)C1 (configuration not stated) | 111.4

SMILES | Percent Effect [%]
O=C(NCc1ccccc1Cn1ccnc1)N1CCSCC1 | -1.657
Nc1nc2c(c(NCc3nc(-c4ccncc4)n[nH]3)n1)CCCC2 | -1.758
O=C(Nc1cc(F)ccc1OCC1CCCO1)N1CCSCC1 (configuration not stated) | 95.33
CC(C)NCc1cc2n(n1)CCN(C1CCCCC1)C2 | -9.171
Cc1nn2c(N3CCCC(C#N)C3)cc(-c3ccccc3)nc2c1C (configuration not stated) | -8.58
COc1cc(CN2CC[C@H](NC(C)=O)[C@@H](O)CC2)ccc1F | 106.7
O=C(CC1CCCC1)N1CCN(c2ccc(-n3cncn3)nn2)CC1 | 17.68
NC(=O)c1noc(Cn2ncc3ccccc3c2=O)n1 | -15.29
Cc1nc2ccccc2nc1CN1CCCC1Cn1cccn1 (configuration not stated) | 15.41
Cn1cc(CN2CCCC3(CCN(C(=O)c4ccoc4)C3)C2)cn1 (configuration not stated) | -4.278
COc1cc(C#N)ccc1OCC(=O)N(C1CC1)C(C)c1ccco1 (configuration not stated) | -6.369
CCn1cnc2c(c(Br)nn2C)c1=O | -4.609
NC(=O)C1CCN(S(=O)(=O)c2cnn(-c3ccccc3)c2)CC1 | -7.83
CC(C)n1cc(CN2CCCN(C(=O)c3ccnn3C)CC2)cn1 | -7.528
Cc1noc(C)c1-c1cccc(C2CN(S(=O)(=O)N(C)C)CCO2)n1 (configuration not stated) | 137.9
Cn1ccc(C(=O)Nc2nc(-c3ccc4c(c3)CCO4)cs2)cc1=O | -8.772
Cc1cnn(C2CCCN(C(=O)CCc3cnn(C)c3)C2)c1 (configuration not stated) | 94.12
CS(=O)(=O)NCC1CCCCN1C(=O)c1cccc(C(F)(F)F)c1 (configuration not stated) | 93.67
Cc1ccc([C@]2(O)CC[C@H]3CN(Cc4cccc(Cl)c4Cl)C[C@H]32)nc1.O=C(O)CC(O)(CC(=O)O)C(=O)O | -1.737
CS(=O)(=O)N1CCN(CC(O)COc2ccc(F)cc2)CC1 (configuration not stated) | -6.942
CCOC(=O)C1CN(CC2CC2)Cc2ncn(CC)c21.O=C(O)C(F)(F)F (configuration not stated) | 1.772
